# PubChem BioAssay AID1159580 (chemical genetic matrix, 2015)
# Hit rate of the full screen: of about 5,500 compounds, about 2,000 (36%) were called active. Another 18% or so got no clear call; they are omitted. The list shows a part of the results. Unmarked numbers belong to inactive results. Rule as the data show it: active = normalized growth mostly below about 0.91 (no sharp cut-off); inconclusive = no clear call, values can overlap the other calls; inactive = mostly above about 0.92.
# Test: chemical genetic growth profiling, strain panel (AID 1159580);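 also: tested at 20 µM; growth read once vehicle control cultures reached saturation at 30 °C; 1 = growth at the plate median or of vehicle wells; lower values mean less growth of the strain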
# Conditions: growth OD
# [1] = S. cerevisiae deletion strains, locus YDL101C, strain DUN1, hits give low values
# [2] = S. cerevisiae deletion strains, locus YHR030C, strain SLT2, hits give low values
structure (smiles),measurement,setting,value
COc1cc(C(=O)Oc2c(Cl)cc(Cl)cc2C=Nc2cccc(C(F)(F)F)c2)cc(OC)c1OC,normalized growth,"S. cerevisiae deletion strains, locus YAR019C, strain CDC15, hits give low values",0.977
same,normalized growth,"S. cerevisiae deletion strains, locus YBL105C, strain PKC1, hits give low values",0.976
same,normalized growth,"S. cerevisiae deletion strains, locus YBR135W, strain CKS1, hits give low values",0.971
same,normalized growth,"S. cerevisiae deletion strains, locus YBR136W, strain MEC1, hits give low values",0.973
same,normalized growth,"S. cerevisiae deletion strains, locus YBR160W, strain CDC28, hits give low values",0.968
same,normalized growth,"S. cerevisiae deletion strains, locus YDL017W, strain CDC7, hits give low values",0.974
same,normalized growth,"S. cerevisiae deletion strains, locus YDL028C, strain MPS1, hits give low values",0.962
same,normalized growth,[1],0.986
same,normalized growth,"S. cerevisiae deletion strains, locus YDL108W, strain KIN28, hits give low values",0.966
same,normalized growth,"S. cerevisiae deletion strains, locus YDL132W, strain cdc53, hits give low values",0.963
same,normalized growth,"S. cerevisiae deletion strains, locus YDL214C, strain PRR2, hits give low values",0.627 (active)
same,normalized growth,"S. cerevisiae deletion strains, locus YDR052C, strain DBF4, hits give low values",0.983
same,normalized growth,"S. cerevisiae deletion strains, locus YDR054C, strain cdc34, hits give low values",0.959
same,normalized growth,"S. cerevisiae deletion strains, locus YDR226W, strain ADK1, hits give low values",0.965
same,normalized growth,"S. cerevisiae deletion strains, locus YDR477W, strain SNF1, hits give low values",0.589 (active)
same,normalized growth,"S. cerevisiae deletion strains, locus YER123W, strain YCK3, hits give low values",0.422 (active)
same,normalized growth,"S. cerevisiae deletion strains, locus YER133W, strain GLC7, hits give low values",0.585 (active)
same,normalized growth,"S. cerevisiae deletion strains, locus YFL009W, strain cdc4, hits give low values",0.957
same,normalized growth,"S. cerevisiae deletion strains, locus YFL029C, strain CAK1, hits give low values",0.978
same,normalized growth,"S. cerevisiae deletion strains, locus YFR003C, strain YPI1, hits give low values",0.972
same,normalized growth,"S. cerevisiae deletion strains, locus YFR019W, strain FAB1, hits give low values",0.702 (active)
same,normalized growth,"S. cerevisiae deletion strains, locus YFR028C, strain CDC14, hits give low values",0.951
same,normalized growth,"S. cerevisiae deletion strains, locus YGR040W, strain KSS1, hits give low values",0.636 (active)
same,normalized growth,"S. cerevisiae deletion strains, locus YGR052W, strain FMP48, hits give low values",0.556 (active)
same,normalized growth,"S. cerevisiae deletion strains, locus YGR092W, strain DBF2, hits give low values",0.308 (active)
same,normalized growth,[2],0.363 (active)
same,normalized growth,"S. cerevisiae deletion strains, locus YHR079C, strain IRE1, hits give low values",0.388 (active)
same,normalized growth,"S. cerevisiae deletion strains, locus YHR082C, strain KSP1, hits give low values",0.484 (active)
same,normalized growth,"S. cerevisiae deletion strains, locus YHR205W, strain SCH9, hits give low values",0.465 (active)
same,normalized growth,"S. cerevisiae deletion strains, locus YIL147C, strain SLN1, hits give low values",0.972
same,normalized growth,"S. cerevisiae deletion strains, locus YJL095W, strain BCK1, hits give low values",0.421 (active)
same,normalized growth,"S. cerevisiae deletion strains, locus YJL128C, strain PBS2, hits give low values",0.917
same,normalized growth,"S. cerevisiae deletion strains, locus YJL157C, strain FAR1, hits give low values",0.617 (active)
same,normalized growth,"S. cerevisiae deletion strains, locus YJR016C, strain ILV3, hits give low values",0.986
same,normalized growth,"S. cerevisiae deletion strains, locus YJR066W, strain TOR1 (second series), hits give low values",0.775
same,normalized growth,"S. cerevisiae deletion strains, locus YJR066W, strain TOR1, hits give low values",0.368 (active)
same,normalized growth,"S. cerevisiae deletion strains, locus YKL048C, strain ELM1, hits give low values",0.78 (active)
same,normalized growth,"S. cerevisiae deletion strains, locus YKL067W, strain YNK1, hits give low values",0.605 (active)
same,normalized growth,"S. cerevisiae deletion strains, locus YKL101W, strain HSL1, hits give low values",0.648 (active)
same,normalized growth,"S. cerevisiae deletion strains, locus YKL193C, strain SDS22, hits give low values",0.971
same,normalized growth,"S. cerevisiae deletion strains, locus YKL203C, strain TOR2, hits give low values",0.693 (active)
same,normalized growth,"S. cerevisiae deletion strains, locus YLR113W, strain HOG1, hits give low values",0.488 (active)
same,normalized growth,"S. cerevisiae deletion strains, locus YLR133W, strain CKI1, hits give low values",0.626 (active)
same,normalized growth,"S. cerevisiae deletion strains, locus YLR403W, strain SFP1, hits give low values",0.473 (active)
same,normalized growth,"S. cerevisiae deletion strains, locus YML070W, strain DAK1, hits give low values",0.583 (active)
same,normalized growth,"S. cerevisiae deletion strains, locus YMR001C, strain CDC5, hits give low values",0.975
same,normalized growth,"S. cerevisiae deletion strains, locus YMR205C, strain PFK2 (second series), hits give low values",0.656 (active)
same,normalized growth,"S. cerevisiae deletion strains, locus YMR277W, strain FCP1, hits give low values",0.97
same,normalized growth,"S. cerevisiae deletion strains, locus YNL006W, strain LST8, hits give low values",0.981
same,normalized growth,"S. cerevisiae deletion strains, locus YNL020C, strain ARK1, hits give low values",0.594 (active)
same,normalized growth,"S. cerevisiae deletion strains, locus YNL161W, strain CBK1, hits give low values",0.977
same,normalized growth,"S. cerevisiae deletion strains, locus YNL183C, strain NPR1, hits give low values",0.497 (active)
same,normalized growth,"S. cerevisiae deletion strains, locus YNL207W, strain RIO2, hits give low values",0.982
same,normalized growth,"S. cerevisiae deletion strains, locus YNL222W, strain SSU72, hits give low values",0.969
same,normalized growth,"S. cerevisiae deletion strains, locus YNL307C, strain MCK1 (second series), hits give low values",0.555 (active)
same,normalized growth,"S. cerevisiae deletion strains, locus YOL078W, strain AVO1, hits give low values",0.969
same,normalized growth,"S. cerevisiae deletion strains, locus YOL136C, strain PFK27, hits give low values",0.548 (active)
same,normalized growth,"S. cerevisiae deletion strains, locus YOR061W, strain CKA2, hits give low values",0.576 (active)
same,normalized growth,"S. cerevisiae deletion strains, locus YOR119C, strain RIO1, hits give low values",0.597 (active)
same,normalized growth,"S. cerevisiae deletion strains, locus YOR231W, strain MKK1, hits give low values",0.465 (active)
same,normalized growth,"S. cerevisiae deletion strains, locus YOR329C, strain SCD5, hits give low values",0.978
same,normalized growth,"S. cerevisiae deletion strains, locus YPL031C, strain PHO85, hits give low values",0.574 (active)
same,normalized growth,"S. cerevisiae deletion strains, locus YPL153C, strain RAD53, hits give low values",0.578 (active)
same,normalized growth,"S. cerevisiae deletion strains, locus YPL204W, strain HRR25, hits give low values",0.562 (active)
same,normalized growth,"S. cerevisiae deletion strains, locus YPL209C, strain IPL1, hits give low values",0.976
same,normalized growth,"S. cerevisiae deletion strains, locus YPL256C, strain CLN2, hits give low values",0.443 (active)
same,normalized growth,"S. cerevisiae deletion strains, locus YPR025C, strain CCL1, hits give low values",0.966
same,normalized growth,"S. cerevisiae deletion strains, locus YPR106W, strain ISR1, hits give low values",0.965
same,normalized growth,"S. cerevisiae deletion strains, locus YPR111W, strain DBF20, hits give low values",0.931
same,normalized growth,"S. cerevisiae deletion strains, strain NNK1, hits give low values",0.98
same,normalized growth,"S. cerevisiae deletion strains, strain TSCII, hits give low values",0.967
COC(=O)c1cc(OC)c(OC)cc1NS(=O)(=O)c1ccc(C)cc1,normalized growth,"S. cerevisiae deletion strains, locus YAL013W, strain DEP1, hits give low values",1.01
same,normalized growth,"S. cerevisiae deletion strains, locus YBR229C, strain ROT2, hits give low values",0.996
same,normalized growth,[1],0.994
same,normalized growth,"S. cerevisiae deletion strains, locus YDR150W, strain NUM1, hits give low values",0.933
same,normalized growth,"S. cerevisiae deletion strains, locus YEL061C, strain CIN8, hits give low values",1.01
same,normalized growth,"S. cerevisiae deletion strains, locus YGR078C, strain PAC10, hits give low values",0.989
same,normalized growth,[2],0.959
same,normalized growth,"S. cerevisiae deletion strains, locus YHR087W, strain rtc3, hits give low values",1
same,normalized growth,"S. cerevisiae deletion strains, locus YJR043C, strain POL32, hits give low values",0.985
same,normalized growth,"S. cerevisiae deletion strains, locus YJR075W, strain HOC1, hits give low values",0.991
same,normalized growth,"S. cerevisiae deletion strains, locus YKL190W, strain CNB1, hits give low values",1
same,normalized growth,"S. cerevisiae deletion strains, locus YLR039C, strain RIC1, hits give low values",0.961
same,normalized growth,"S. cerevisiae deletion strains, locus YLR058C, strain SHM2 (second series), hits give low values",1.01
same,normalized growth,"S. cerevisiae deletion strains, locus YLR085C, strain ARP6, hits give low values",1.03
same,normalized growth,"S. cerevisiae deletion strains, locus YLR262C, strain YPT6, hits give low values",0.891
same,normalized growth,"S. cerevisiae deletion strains, locus YML094W, strain GIM5, hits give low values",1.03
same,normalized growth,"S. cerevisiae deletion strains, locus YMR219W, strain ESC1, hits give low values",1
same,normalized growth,"S. cerevisiae deletion strains, locus YMR263W, strain SAP30, hits give low values",0.971
same,normalized growth,"S. cerevisiae deletion strains, locus YMR307W, strain GAS1, hits give low values",0.959
same,normalized growth,"S. cerevisiae deletion strains, locus YNL153C, strain GIM3, hits give low values",0.987
same,normalized growth,"S. cerevisiae deletion strains, locus YNL298W, strain CLA4 (second series), hits give low values",0.962
same,normalized growth,"S. cerevisiae deletion strains, locus YNL322C, strain KRE1, hits give low values",1
same,normalized growth,"S. cerevisiae deletion strains, locus YNR030W, strain Alg12, hits give low values",0.996
same,normalized growth,"S. cerevisiae deletion strains, locus YPL055C, strain LGE1, hits give low values",0.894
same,normalized growth,"S. cerevisiae deletion strains, locus YPL241C, strain CIN2, hits give low values",1.01
same,normalized growth,"S. cerevisiae deletion strains, locus YPR135W, strain CTF4, hits give low values",0.93
same,normalized growth,"S. cerevisiae strains, strain wild type, hits give low values",0.99
